Screens from PubChem BioAssay.
Luc counter – blocks Kinase-Glo luciferase, a counter-screen artifact | Kinase-Glo luciferase, ATP luminescence, 8 min | Q27757 | 200,000 tested, 0.28% active | Potency, µM (titrated, usually from 38.3 µM), without a hit: at the highest dose activity change, negative = inhibition, usual class: inhibitors; also: % is scaled to controls: 0 for no effect and ±100 for the full control effect; nearly all actives have a fitted effect of over 60% in size
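Inhibition of Kinase-Glo luciferase light generation was assessed at 10 uM ATP in pH 7.2 imidazole buffer, with luminescence measured after eight minutes at ambient temperature.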
FLuc counter – counter-screen for miR-21 project: firefly luciferase inhibitors or activators | P08659 | purified FLuc, Km substrates, luminescence inhibition | Potency, µM (highest dose often 57.5 µM), for the others: at the highest dose activity change, negative = inhibition, actives largely listed as inhibitors | 360,000 tested, 6.9% active | AID 588342;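 also: plate controls were vehicle for no effect and reference inhibitor for full effect; nearly all actives have a fitted effect of over 55% in size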
Target sequence (P08659 whole entry, looked up): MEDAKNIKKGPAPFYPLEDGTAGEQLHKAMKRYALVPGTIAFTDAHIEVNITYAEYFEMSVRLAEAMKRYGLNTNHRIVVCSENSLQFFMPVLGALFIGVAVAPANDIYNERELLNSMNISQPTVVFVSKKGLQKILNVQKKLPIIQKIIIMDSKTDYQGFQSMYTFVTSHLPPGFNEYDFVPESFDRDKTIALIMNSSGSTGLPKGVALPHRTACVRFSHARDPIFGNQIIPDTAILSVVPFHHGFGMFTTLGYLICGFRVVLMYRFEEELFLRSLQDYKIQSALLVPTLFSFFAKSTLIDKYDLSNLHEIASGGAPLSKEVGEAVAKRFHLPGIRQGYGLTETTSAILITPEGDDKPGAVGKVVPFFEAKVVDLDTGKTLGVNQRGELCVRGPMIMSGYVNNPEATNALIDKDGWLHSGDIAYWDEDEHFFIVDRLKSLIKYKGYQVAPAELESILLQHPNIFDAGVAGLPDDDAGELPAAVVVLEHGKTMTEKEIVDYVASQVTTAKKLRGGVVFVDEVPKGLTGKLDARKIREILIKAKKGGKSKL
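Biochemical qHTS of compounds, final roughly 60 µM downward over six points, against 10 nM purified firefly luciferase using Km concentrations of substrates (10 uM D-luciferin, 10 uM ATP) in Tris acetate pH 7.5 buffer; luminescence output.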
Rab9 prom act – activators of Rab9 promoter | Huh7 Rab9 promoter-luciferase reporter, luminescence, 24 h | Potency, µM (highest dose often 9.22 µM), without a hit: top-dose activation, negative = inhibition, usual class: activators | 320,000 tested, 2.8% active | AID 485297; also: % of control where 0% means no effect; nearly all actives have a fitted effect of over 60% in size
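Rab9 promoter-driven luciferase in stably transfected Huh7 cells; 1500 cells/well rested 2 h, exposed to compound in DMSO for 24 h at 37 °C, 5% CO2. Luminescence read 10 min after adding luciferase reagent at ambient temperature.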
NPC1 prom act – activates the NPC1 promoter | Huh7 NPC1 promoter luciferase reporter, 24 h | Potency, µM (top dose mostly 9.22 µM), without a hit: top-dose activation, most hits filed as activators | 320,000 tested, 2.4% active | AID 485313; also: % of control where 0% means no effect; nearly all actives have a fitted effect of over 60% in size
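Compounds in DMSO were transferred onto Huh7 NPC1-luciferase reporter cells pre-incubated 2 h; after 24 h at 37 °C, Amplite reagent was dispensed and luminescence recorded 10 min later.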
SMN2 splice enh – SMN2 splice variant enhancement. Potency, µM (top dose mostly 46.1 µM), without a hit: top-dose activity change, positive = activation, most hits filed as activators. HEK293 SMN2-luciferase splicing reporter, luminescence, 30-36 h. 210,000 tested, 2.8% active. AID 1458; also: % of control where 0% means no effect; nearly all actives have a fitted effect of over 55% in size
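qHTS luciferase splicing reporter: luminescence rises when SMN2 exon 7 is included in transfected HEK293 cells. Compound exposure lasted 30-36 h at 37C, with 4.5 mM final sodium butyrate as control, followed by a ONE-Glo read.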
* marks the source's active call; other numbers are inactive results; [ ] = remark or other dose. Only some compounds are listed: those with a hit (about 7.3% of all), similar ones and a draw of the others. Calls follow the shape of the dose curve; as a rule, active = well fitted curve in the direction sought with a large enough effect; inconclusive = small, poorly fitted or top-dose-only effect, or another doubt; inactive = no such curve, though single readings can be large; an effect the other way counts as inactive or inconclusive. Potency is read from the fitted curve at half-maximal effect.

What do the screens show for `O=C1c2oc3ccccc3c(=O)c2C(c2cccc(O)c2)N1Cc1ccc(F)cc1` (stereo not given)?
FLuc counter: -1%; SMN2 splice enh: -22%

How did Oc1oc(C=Nc2ccc(F)cc2F)c2ccccc12 do in these assays?
Luc counter: -2%; FLuc counter: 5%; Rab9 prom act: 1%; NPC1 prom act: -1%; SMN2 splice enh: 25%

Results for Cc1ccc(S(=O)(=O)c2ncccc2N)cc1 ?
FLuc counter: -1%; Rab9 prom act: -2%[1.84 µM]; NPC1 prom act: -12%

What do the screens show for `CS(=O)(=O)N1N=C(c2ccccc2)CC1c1ccc2c(c1)OCO2` (stereo not given)?
Luc counter: -4%; FLuc counter: 21µM*; Rab9 prom act: 2.8µM*; NPC1 prom act: 3.5µM*; SMN2 splice enh: inconclusive

Results for COC(=O)c1sccc1-c1ccc(C(=O)Nc2cccnc2)o1 ?
Luc counter: -13%; FLuc counter: 8.5µM*; Rab9 prom act: 3.5µM*; NPC1 prom act: 2.2µM*; SMN2 splice enh: 18µM*

How did O=C(NNC(=O)c1ccc2ccccc2c1O)c1cccs1 do in these assays?
FLuc counter: 27µM*; Rab9 prom act: 15%; NPC1 prom act: 12%

Results for COc1cccc(-c2cc(C(=O)NCC3CCCO3)c3cc(C)cc(C)c3n2)c1 (stereo not given) ?
FLuc counter: 1.9µM*; Rab9 prom act: 16%; NPC1 prom act: -4%

Results for CCn1cc(C(=O)NC2CCC(C)CC2)c(=O)c2cc(S(=O)(=O)N3CCCCC3)ccc21 (stereo not given) ?
Luc counter: -2%; FLuc counter: 21µM*; Rab9 prom act: inconclusive; NPC1 prom act: inconclusive; SMN2 splice enh: 13µM*

Results for COc1ccc(-c2cn3cccnc3n2)cc1NC(=O)Nc1cc(C)ccc1C ?
FLuc counter: 2.4µM*; Rab9 prom act: 4%; NPC1 prom act: 19%; SMN2 splice enh: 10%

How did N/C(=N\OC(=O)COc1ccc(Br)cc1Cl)c1cccnc1 do in these assays?
Luc counter: 3%; FLuc counter: 8.5µM*; Rab9 prom act: inconclusive; NPC1 prom act: inconclusive; SMN2 splice enh: 18µM*

How did Cc1cc(NC(=O)c2ccccc2)ncc1NC(=O)c1cccs1 do in these assays?
Luc counter: 11µM*; FLuc counter: 15µM*; Rab9 prom act: 4µM*; NPC1 prom act: 3.5µM*; SMN2 splice enh: 11µM*

How did O=C(CCc1nc(-c2ccccc2)no1)N1CCCC1 do in these assays?
Luc counter: -5%; FLuc counter: inconclusive; Rab9 prom act: 27%; NPC1 prom act: 20%; SMN2 splice enh: 5%

Results for CC1CCCN(C(=O)COC(=O)Cc2c(F)cccc2Cl)C1 (stereo not given) ?
FLuc counter: 17µM*; Rab9 prom act: inconclusive; NPC1 prom act: inconclusive

Results for C/C(=N\Nc1nccnc1Cl)c1ccc(O)c(C)c1 ?
FLuc counter: 11µM*; Rab9 prom act: inconclusive; NPC1 prom act: inconclusive

What do the screens show for `Cc1nc(Cl)sc1C(=O)Nc1ccc(Cl)cc1`?
Luc counter: -2%; FLuc counter: 15µM*; Rab9 prom act: 1%; NPC1 prom act: -2%; SMN2 splice enh: -8%

What do the screens show for `COc1ccc(/C=C/C(=O)Oc2cccc(/C=N/NC(=O)Cc3ccc(Br)cc3)c2)cc1`?
FLuc counter: inconclusive; Rab9 prom act: 3.2µM*; NPC1 prom act: 3.5µM*

How did Cc1ccc(C(=O)NCC(=O)OCC(=O)NCCNC(=O)COC(=O)CNC(=O)c2ccc(C)cc2)cc1 do in these assays?
FLuc counter: 8%; Rab9 prom act: 0%; NPC1 prom act: -5%

What do the screens show for `O=C(Nc1ccccc1)N(O)c1ccc(Cl)cc1`?
Luc counter: -5%; FLuc counter: 12µM*; Rab9 prom act: 3.5µM*; NPC1 prom act: inconclusive; SMN2 splice enh: inconclusive

How did C/C(=N/OC(=O)c1ccc(F)cc1)c1ccc(C)cc1 do in these assays?
Luc counter: -6%; FLuc counter: 0.67µM*; Rab9 prom act: -8%; NPC1 prom act: 1%; SMN2 splice enh: -6%

How did CCCc1ccc(-c2cc(C(=O)NC3=NCCS3)c3ccccc3n2)cc1 do in these assays?
FLuc counter: 0.34µM*; Rab9 prom act: 4.5µM*; NPC1 prom act: 1.1µM*

How did COc1cc(OC)c(NC(=O)c2ccc(-n3cnc4cccnc43)cc2)cc1Cl do in these assays?
FLuc counter: 0%

Results for O=C(CCc1ccccc1)Nc1cc2c(cc1Cl)OCCO2 ?
Luc counter: -5%; FLuc counter: 11µM*; Rab9 prom act: 3.2µM*; NPC1 prom act: 3.5µM*; SMN2 splice enh: 13µM*

What do the screens show for `c1ccc(CNc2oc(-c3ccccc3)nc2-c2ccccc2)cc1`?
Luc counter: -3%; SMN2 splice enh: -1%

Results for COc1cc(/C(C#N)=C/c2ccccc2)c([N+](=O)[O-])cc1OC ?
Luc counter: 1%; FLuc counter: inconclusive; Rab9 prom act: 2%; NPC1 prom act: -3%; SMN2 splice enh: -7%

How did O=C(Nc1cc(C(F)(F)F)ccc1N1CCOCC1)c1cn2ccccc2n1 do in these assays?
Luc counter: -1%; FLuc counter: 8%; Rab9 prom act: 6%; NPC1 prom act: 0%; SMN2 splice enh: 10%

How did COc1ccc(CNC(=O)C(C)N2Cc3ccccc3C2=O)cc1 (stereo not given) do in these assays?
FLuc counter: -3%

What do the screens show for `O=C(CCC1N=C2c3ccccc3N=C(SCC(=O)Nc3ccccc3F)N2C1=O)NCc1ccco1` (stereo not given)?
FLuc counter: -3%; SMN2 splice enh: 14%

How did Cc1cc(NCc2ccccc2Cl)n2cnnc2n1 do in these assays?
FLuc counter: 2%; SMN2 splice enh: -68%

What do the screens show for `CCOC(=O)CCCNC(=O)N1CCc2nc(-c3ccc(OC)cc3C)c3c(c2C1)CO[C@@H](c1ccccc1)C3`?
Luc counter: -1%[7.66 µM]; SMN2 splice enh: -4%[9.22 µM]

Results for CN1CCC(=O)N([C@H](CSc2ccccc2)c2ccccc2)CC1 ?
FLuc counter: -10%; Rab9 prom act: 18%; NPC1 prom act: 8%

What do the screens show for `COc1ccc(/C=N/Nc2nc(C)nc(N)n2)cc1`?
FLuc counter: 17µM*; Rab9 prom act: 23%; NPC1 prom act: 13%

Results for O=C(/C=C/Nc1cccc(F)c1)c1ccco1 ?
Luc counter: -24%; FLuc counter: 2.1µM*; Rab9 prom act: 2.5µM*; NPC1 prom act: inconclusive; SMN2 splice enh: 13µM*

How did CN(C)c1ccc(/C=N/n2ncc3ccccc32)cc1 do in these assays?
Luc counter: -11%; FLuc counter: 11µM*; Rab9 prom act: inconclusive; NPC1 prom act: 24%; SMN2 splice enh: 8.9µM*

Results for COc1ccc(Cl)cc1N(C)C(=O)Cc1noc2ccc(C)cc12 ?
FLuc counter: -3%

How did COc1ccc(-c2cn3ccccc3n2)cc1[N+](=O)[O-] do in these assays?
Luc counter: inconclusive; FLuc counter: 1.7µM*; Rab9 prom act: 1.4µM*; NPC1 prom act: 4µM*; SMN2 splice enh: 11µM*
